Inconclusive results are not listed. A call without a number means that no potency is given here. The source made the active and inactive calls. The call rests on the fitted dose curve; in most records, active means well fitted cell-killing curve with a large enough effect in the repeat runs; inconclusive means weak or mixed curves; inactive means no such curve, though single readings can be large or run the other way.
assay: qHTS assay to identify small molecule antagonists of the peroxisome proliferator-activated receptor delta (PPARd) signaling pathway - cell viability counter screen (AID 743213); conditions: PPARd-bla HEK293H viability, CellTiter-Glo luminescence, 17 h; series mostly up to 62 µM; further: nearly all actives have a fitted effect of over 50% in size
Description: U.S. Tox21 Program National Center for Advancing Translational Sciences [NCATS] NIH Chemical Genomics Center [NCGC] U.S. Environmental Protection Agency [EPA] National Institutes of Environmental Health Sciences [NIEHS] National Toxicology Program [NTP] U.S. Food and Drug Administration [FDA] Tox21 Assay Overview: The peroxisome proliferator-activated receptors (PPARs) are lipid-activated transcription factors of the nuclear receptor superfamily with three distinct subtypes namely PPAR alpha, PPAR delta (PPARd) and PPAR gamma. All these subtypes heterodimerizes with Retinoid X receptor (RXR) and have different physiological functions. […] To identify the compounds that inhibit PPAR-delta signaling, GeneBLAzer PPAR delta UAS-bla HEK293H cell line (Invitrogen, Carlsbad, CA, USA) containing a beta-lactamase reporter gene under the control of an Upstream Activator Sequence (UAS) was used to screen the Tox21 compound library. The cytotoxicity of the Tox21 compound library against the PPARd-bla cell line was tested in parallel by measuring the cell viability using CellTiter-Glo assay (Promega, Madison, WI) in the same wells.
Tox21 Assay Protocol Summary: PPARd-bla cells were dispensed at 3000 cells/5uL/well in 1536-well black wall/clear bottom plates using a Multidrop Combi (Thermo Fisher Scientific, Waltham, MA) dispenser. After the assay plates were incubated at 37 C and 5% CO2 for 5 h, 23 nL of compounds dissolved in DMSO, positive controls or DMSO only was transferred to the assay plate by a Pintool station (Kalypsys, San Diego, CA), followed by addition of 1ul L165041 (300 nM, final concentration in the wells). The assay plates were incubated at 37 C for 17 h, and then 1 uL of LiveBLAzerTM B/G FRET substrate was added using a Bioraptr Flying Reagent Dispenser (FRD) workstation (Beckman Coulter, Indianapolis, IN, USA). The assay plates were incubated at room temperature for 2 h and fluorescence intensity was measured by an Envision plate reader (PerkinElmer, Shelton, CT). For cell viability readout that measures cytotoxicity, 3 ul/well of CellTiter-Glo reagent was added into the assay plates using a Bioraptr FRD. After 30 min incubation at room temperature, the luminescence intensity in the plates was measured using a ViewLux plate reader (PerkinElmer).
Potency means the concentration at half of the fitted maximal effect.

| SMILES | Potency | viability change, negative = cytotoxic |
| --- | --- | --- |
| CCCCCCCCCOC(C)=O | inactive |  |
| Cc1cc(O)c2c(O)c3c(O)cccc3cc2c1 | inactive |  |
| CCCCCCCCCCOS(=O)(=O)O | inactive |  |
| Nc1ccc(Cl)cc1[N+](=O)[O-] | inactive |  |
| CC1=CC(O)CC(C)(C)C1 (stereo not given) | inactive |  |
| CC(=O)Nc1ccccc1C | inactive |  |
| COc1ccccc1N=Nc1c(S(=O)(=O)O)cc2cc(S(=O)(=O)O)cc(NC(C)=O)c2c1O | inactive |  |
| CCn1cc(C(=O)O)c(=O)c2cc(F)c(N3CCNCC3)nc21 | inactive |  |
| CO[C@@]12[C@H](COC(N)=O)C3=C(C(=O)C(C)=C(N)C3=O)N1C[C@@H]1N[C@@H]12 | inactive |  |
| CN(C)C(=O)Nc1ccc(Oc2ccc(Cl)cc2)cc1 | inactive |  |
| c1ccc(COCc2ccccc2)cc1 | inactive |  |
| CO[C@H]1O[C@H](CO)[C@@H](O)[C@H](O)[C@H]1O | inactive |  |
| CC(=O)Oc1ccc(C(=C2CCCCC2)c2ccc(OC(C)=O)cc2)cc1 | inactive |  |
| C=CCCCCCCCCCCCCCCCC |  | 13.3% [at 6.26 µM] (inactive) |
| CCC(Cc1ccccc1)(C(=O)c1ccc(N2CCOCC2)cc1)N(C)C (stereo not given) | inactive |  |
| O=C(CCC1CCN(Cc2ccccc2)CC1)c1ccc2c(c1)NCCCC2 | inactive |  |
| CC1=NN(c2ccc(C(=O)O)cc2)C(=O)C1 | inactive |  |
| OCCSc1ccccc1 | inactive |  |
| O=C(O)c1ccc(CO)o1 | inactive |  |
| CO[Si](C)(OC)OC | inactive |  |

| SMILES | Potency | viability change, negative = cytotoxic |
| --- | --- | --- |
| Cc1cc(C(=C2C=CC(=Nc3ccc(S(=O)(=O)O)cc3S(=O)(=O)O)C=C2)c2ccc(Nc3ccc(S(=O)(=O)O)cc3)cc2)ccc1N | inactive |  |
| CCC(C(=O)OCCOCCN(CC)CC)c1ccccc1 (stereo not given) | inactive |  |
| CCOC(=O)OCC | inactive |  |
| CC(=O)[C@H]1CC[C@H]2[C@@H]3C[C@H](C)C4=CC(=O)CC[C@]4(C)[C@H]3[C@@H](O)C[C@]12C | inactive |  |
| COCCOC(=O)C1=C(C)NC(C)=C(C(=O)OC/C=C/c2ccccc2)C1c1cccc([N+](=O)[O-])c1 (stereo not given) | inactive |  |
| COC(=O)[C@@H]1CC2=CC(=O)CC[C@]2(C)[C@@]23O[C@@H]2C[C@@]2(C)[C@@H](CC[C@@]24CCC(=O)O4)[C@H]13 | inactive |  |
| C[N+](C)(C)CCOC(N)=O | inactive |  |
| O=C(O)c1c(O)c(-c2ccccc2)nc2ccccc12 | inactive |  |
| CC(=O)OCC(=O)[C@H]1CC[C@H]2[C@@H]3CCC4=CC(=O)CC[C@]4(C)[C@H]3CC[C@]12C | inactive |  |
| O=C(CCCN1CCN(c2ccc(F)cc2)CC1)NC1c2ccccc2CSc2ccccc21 (stereo not given) | 8.41 µM (active) |  |
| Cc1ccc(S)cc1 | inactive |  |
| CCCCCCCC/C=C\CCCCCCCC(=O)OC(CO)CO | inactive |  |
| NC(=O)Nc1ccc(Cl)c(Cl)c1 | inactive |  |
| COC(=O)c1cc(Cl)ccc1NS(=O)(=O)C(F)(F)F | inactive |  |
| CCCCC(=O)O[C@]1(C(=O)CO)CC[C@H]2[C@@H]3CCC4=CC(=O)CC[C@]4(C)[C@H]3[C@@H](O)C[C@@]21C | inactive |  |
| Nc1ccc(C(=O)OCCCOC(=O)c2ccc(N)cc2)cc1 | inactive |  |
| O=C(/C=C/c1ccccc1)OCCCc1ccccc1 | inactive |  |
| Cn1c(=O)c2c(ncn2CC(=O)O)n(C)c1=O | inactive |  |
| COc1cc2[nH]c(=O)[nH]c(=O)c2cc1OC | inactive |  |
| CCOc1cc(N)c(Cl)cc1C(=O)NCC1CN(Cc2ccc(F)cc2)CCO1 (stereo not given) | inactive |  |
